Inconclusive results are not listed. Active and inactive are the calls of the source. Unless noted, the call rests on the fitted dose curve.
Legend:
[1] = qHTS assay to identify small molecule agonists of the vitamin D receptor (VDR) signaling pathway - cell viability counter screen (AID 743224; active means well fitted curve in the direction sought with a large enough effect in the repeat runs; an effect the other way counts as inactive or inconclusive; further: series mostly up to about 63 µM; on the % scale 0 is the no-effect control and ±100 the full control effect; nearly all actives have a fitted effect of over 50% in size)
How it was run: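 Counter screen for cytotoxicity: VDR-bla cells at 2,000 cells/well, 16 h compound exposure, then CellTiter-Glo luminescence after the beta-lactamase measurement.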

[2] = qHTS assay to identify small molecule antagonists of the vitamin D receptor (VDR) signaling pathway - cell viability counter screen (AID 743225; active means well fitted curve in the direction sought with a large enough effect in the repeat runs; an effect the other way counts as inactive or inconclusive; further: on the % scale 0 is the no-effect control and ±100 the full control effect; nearly all actives have a fitted effect of over 50% in size)
How it was run: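 Read-out: CellTiter-Glo luminescence measured 30 min after reagent addition at room temperature. Cells were VDR-bla HEK 293T exposed 16 h at 37C, 5% CO2, to compound with 3 nM final calcitriol agonist.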

[3] = qHTS assay to identify small molecule agonists of the NFkB signaling pathway (AID 1159509; active means well fitted curve in the direction sought with a large enough effect in the signal ratio in the repeat runs, not every such curve was filed as active; the % refers to the signal ratio; further: series mostly up to about 61 µM; on the % scale 0 is the no-effect control and ±100 the full control effect)
How it was run: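 Readout: FRET fluorescence, 405 nm excitation, 460/530 nm emission; beta-lactamase expression disrupts FRET. Cells: ME-180 stably carrying NF-kB-driven bla reporter. Compound exposure 5 hr, 37 C, 5% CO2.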

[4] = qHTS assay to identify small molecule agonists of the NFkB signaling pathway - cell viability counter screen (AID 1159515); further: series mostly up to about 61 µM; on the % scale 0 is the no-effect control and ±100 the full control effect; nearly all actives have a fitted effect of over 55% in size
How it was run: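 Counter screen run alongside the NFkB-bla agonist assay: ME-180 reporter cells exposed to compounds for 5 hr, then lysed with CellTiter-Glo in the same wells. Luminescence, read after 30 min, reflects viable cells.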

[5] = qHTS assay to identify small molecule agonists of the endoplasmic reticulum stress response signaling pathway (AID 1159516; active means well fitted activation curve with a large enough effect in the signal ratio in the repeat runs, not every such curve was filed as active; the % refers to the signal ratio; further: on the % scale 0 is the no-effect control and ±100 the full control effect)
How it was run: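 For this screen, HeLa cells stably carrying beta-lactamase under the ER stress response element received test compounds, positive controls or DMSO for 5 hr at 37 C; B/G FRET substrate was then added and dual-wavelength emission recorded.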

[6] = qHTS assay to identify small molecule agonists of the endoplasmic reticulum stress response signaling pathway - cell viability counter screen (AID 1159517); further: series mostly up to about 61 µM; on the % scale 0 is the no-effect control and ±100 the full control effect; nearly all actives have a fitted effect of over 50% in size
How it was run: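 After overnight attachment, ESRE-bla HeLa cells were treated with Tox21 library compounds for 5 hr. CellTiter-Glo luminescence, read 30 min post-addition at room temperature, reported viability.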

[7] = qHTS assay to identify small molecule antagonists of the retinoid-related orphan receptor gamma (ROR-gamma) signaling pathway - cell viability counter screen (AID 1159520; active means well fitted curve in the direction sought with a large enough effect in the repeat runs; an effect the other way counts as inactive or inconclusive; further: on the % scale 0 is the no-effect control and ±100 the full control effect; nearly all actives have a fitted effect of over 50% in size)
How it was run: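 Cytotoxicity was read from cellular ATP (CellTiter-Glo luminescence) after 16 hr at 37 C with 1 uM doxycycline induction. The inducer was added 2 hr after compound transfer to Tet-on ROR gamma CHO cells.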

[8] = molecular target: Nuclear receptor ROR-gamma (Homo sapiens) (UniProt P51449); experiment: qHTS assay to identify small molecule antagonists of the retinoid-related orphan receptor gamma (ROR-gamma) signaling pathway (AID 1159521; active means well fitted curve in the direction sought with a large enough effect in the repeat runs; an effect the other way counts as inactive or inconclusive; further: nearly all actives have a fitted effect of over 50% in size; further: potency means the concentration at half of the fitted maximal effect;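 on activity change, negative = inhibition: CHO cells with doxycycline inducible ROR-gamma driving an RORE luciferase reporter; top concentration of the series differs between compounds; on the % scale 0 is the no-effect control and ±100 the full control effect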)
How it was run: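 CHO Tet-on RORγ, RORE-luc reporter. Cpd 2 h pre-incubation, then dox hyclate 1 uM final, 16 h, 37 C/5% CO2. ONE-Glo luminescence; decrease = antagonist.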

[9] = qHTS assay to identify small molecule agonists of the AP-1 signaling pathway - cell viability counter screen (AID 1159525); further: nearly all actives have a fitted effect of over 55% in size
How it was run: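 Intracellular ATP by Cell Titer Glo luminescence (30 min, RT) in the same ME-180 AP-1-bla wells after the 5 h compound exposure at 37 °C. Normalised to tetra n-octyl ammonium bromide and DMSO controls.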

[10] = qHTS assay to identify small molecule agonists of the AP-1 signaling pathway (AID 1159526); further: on the % scale 0 is the no-effect control and ±100 the full control effect

C=C(C)C(=O)OCCCCCCCCCCOC(=O)C(=C)C
inactive: outcome [1] | outcome [2] | outcome [3] | outcome [4] | outcome [5] | outcome [6] | Potency [7] | Potency [8] | outcome [9] | Potency [10]

O=C(OCCCCCOC(=O)c1ccccc1)c1ccccc1
inactive: outcome [1] | outcome [2] | outcome [3] | outcome [4] | outcome [5] | outcome [6] | Potency [7] | Potency [8] | outcome [9] | Potency [10]

O=[N+]([O-])c1ccc(Cl)cc1Cl
inactive: outcome [1] | outcome [2] | outcome [3] | outcome [4] | outcome [5] | outcome [6] | Potency [7] | Potency [8] | outcome [9] | Potency [10]

O=C(Cl)c1ccc(F)c(Cl)c1
inactive: outcome [1] | outcome [2] | outcome [3] | outcome [4] | outcome [5] | outcome [6] | Potency [7] | Potency [8] | outcome [9] | Potency [10]

CCCCCCCCCCCC(=O)OCC
inactive: outcome [1] | outcome [2] | outcome [3] | outcome [4] | outcome [5] | outcome [6] | Potency [7] | Potency [8] | outcome [9] | Potency [10]

O=C1OC(=O)C2CC=CCC12 (stereo not given)
inactive: outcome [1] | outcome [2] | outcome [3] | outcome [4] | outcome [5] | outcome [6] | Potency [7] | Potency [8] | outcome [9] | Potency [10]

Clc1cccc(C(c2ccc3nc[nH]c3c2)n2ccnc2)c1 (stereo not given)
inactive: outcome [1] | outcome [2] | outcome [3] | outcome [4] | outcome [5] | outcome [6] | Potency [7] | Potency [8] | outcome [9] | Potency [10]

CC1=C(C)C(=O)C(C(CCCCCC(=O)O)c2ccccc2)=C(C)C1=O (stereo not given)
inactive: outcome [1] | outcome [2] | outcome [3] | outcome [4] | outcome [5] | outcome [6] | Potency [7] | Potency [8] | outcome [9] | Potency [10]

O=Cc1ccc(Cl)c([N+](=O)[O-])c1
active: Potency [8] 54.5 µM
inactive: outcome [1] | outcome [2] | outcome [3] | outcome [4] | outcome [5] | outcome [6] | Potency [7] | outcome [9] | Potency [10]

CCc1cnc(C(=O)O)c(C(=O)O)c1
inactive: outcome [1] | outcome [2] | outcome [3] | outcome [4] | outcome [5] | outcome [6] | Potency [7] | Potency [8] | outcome [9] | Potency [10]

S=c1[nH][nH]c(=S)s1
inactive: outcome [1] | outcome [2] | outcome [3] | outcome [4] | outcome [5] | outcome [6] | Potency [7] | Potency [8] | outcome [9] | Potency [10]

O=C(O)c1ccc2c(c1)nc(C(=O)NC1CCN(C3CC3)CC1)n2Cc1cc(-c2ccc(Cl)s2)on1
inactive: outcome [1] | outcome [2] | outcome [3] | outcome [4] | outcome [5] | outcome [6] | activity, negative = cytotoxicity [7] -12.3% [at 19 µM] | activity change, negative = inhibition [8] -14.3% [at 19 µM] | viability change, negative = cytotoxic [9] 0.765% [at 15.8 µM] | activation [10] -0.694% [at 15.8 µM]

Source: PubChem BioAssay (Tox21)
